Results filed as inconclusive are left out. A number with no mark means an inactive call. Activity calls are given as the source filed them. The call rests on the fitted dose curve; in most records, active means well fitted cell-killing curve with a large enough effect in the repeat runs; inconclusive means weak or mixed curves; inactive means flat fitted curve, though single readings scatter.
On the % scale 0 is the no-effect control and ±100 the full control effect.

The test can be described thus: qHTS RealTime-Glo MT Cell Viability Assay in HepG2 cells - 8 hour (AID 1224873). Further: nearly all actives have a fitted effect of over 55% in size. The following applies: RealTime-Glo luminescence; series mostly up to 76.8 µM. An excerpt:
National Center for Advancing Translational Sciences [NCATS]
NIH Chemical Genomics Center [NCGC]
U.S. Environmental Protection Agency [EPA]
National Institutes of Environmental Health Sciences [NIEHS]
National Toxicology Program [NTP]
U.S. Food and Drug Administration [FDA]
Measure of cell viability is critical in the cell-base assay. Analysis of cell viability is necessary for the characterization of cell responses to cytotoxic drugs and environmental stress. A RealTime-Glo MT Cell Viability Assay to monitor cell viability in real time of continues cell culture during 40 hours of compound treatment was used to screen Tox21 10K library compounds in HepG2 cells. The RealTime-Glo MT Cell Viability Assay is a nonlytic, homogeneous, bioluminescent method to measure cell viability in real time using a simple, plate-based method. The assay involves adding NanoLuc luciferase and a cell-permeant prosubstrate to cells in culture. Viable cells reduce the proprietary prosubstrate to generate a substrate for NanoLuc luciferase. This substrate diffuses from cells into the surrounding culture medium, where it is rapidly used by the NanoLuc Enzyme to produce a luminescent signal. The signal correlates with the number of viable cells, making the assay well suited for cytotoxicity studies.
Tox21 Assay Protocol Summary:
The mixture of HepG2 cell suspension and reagents were dispensed at 600cells/6 ul/well in 1536-well tissue culture treated black solid bottom plates using a Multidrop dispenser. After the assay plates were incubated at a 37 C/5% CO2 incubator for 5 hours, 23 nL of compounds dissolved in DMSO, positive and negative controls was transferred to the assay plate by a pintool work station. The plates were incubated at 37 C for 40 hours. The luminescence intensity were measured at 0h, 8h, 16h, 24h, 32h and 40h time points using ViewLux plate reader during compound treatment.
Turning to `CCN(CCO)CCO`, the molecule was classed as inactive. For the molecule `CC(C)[N+](C)(CCC(C(N)=O)(c1ccccc1)c1ccccc1)C(C)C`, the molecule was classed as inactive. For `CC(C)(C)NC[C@H](O)c1ccc(O)cc1Cl`, the molecule was classed as inactive. `ClCC1CO1` (stereo not given): the result was inactive. For `O=C(O)C(F)(F)C(F)(F)C(F)(F)C(F)(F)C(F)(F)C(F)(F)F`, the outcome was inactive. Still for that read-out and setting: next, `CCOP(=S)(OCC)Oc1ccc(Cl)cc1Cl`: “inactive”. Turning to `C=CC1(C)OC(=O)N(c2cc(Cl)cc(Cl)c2)C1=O` (stereo not given), the result was inactive.

Consider `Brc1c(Br)c(Br)c(Br)c(Br)c1Br`, for which the viability change, negative = cytotoxic is -1.77% [at 6.97 µM]. With `O=C(Cl)C(Cl)(Cl)Cl`, the result was inactive. Regarding `CN(C)C(=O)Oc1cc(OC(=O)N(C)C)cc(C(O)CNC(C)(C)C)c1` (stereo not given), the molecule was called inactive.

For `CC(C)(N)Cc1ccccc1Cl`, the molecule was called inactive.

As to `COc1cc(CC(C)N)cc(OC)c1OC` (stereo not given), the result was inactive. In the case of `Oc1ccc2c3c1O[C@H]1[C@@H](O)C=C[C@H]4[C@@H](C2)NCC[C@@]341`, the molecule was classed as inactive. Consider `ClCCCCl`, for which the call was inactive. On the same count and under the same terms, next, `C=CCC1(C(C)CC)C(=O)NC(=O)NC1=O` (stereo not given): “inactive”; `N=C(N)[Se]`: “inactive”; `ClCOCCl`: “inactive”. `C/C=C/CC#N`: the outcome was inactive. As to `CC(C)c1ccc(O)cc1`, the molecule was classed as inactive. On the same count and under the same terms, next, `CCOP(=S)(OCC)SCCl`: “inactive”; `Oc1ccc(Cc2ccc(O)cc2)cc1`: “inactive”; `O=P(O)(O)c1ccccc1`: “inactive”.

On to `CC[C@H](N)c1ccccc1`, for which the call was inactive. As to `CC(C)(C)c1cc(O)ccc1O`, the outcome was inactive. Same read-out and setting: as for `C=CC=O`, the entry is “inactive”; as for `OP(O)c1ccccc1`, “inactive”. Still for that read-out and setting: next, `CC(C)(C)C(=O)C(Cl)Cl`: “inactive”; `N[C@@H](Cc1ccc(Oc2cc(I)c(O)c(I)c2)c(I)c1)C(=O)O`: “inactive”. The same measure, in the same setting: next, `C(COCC1CO1)OCC1CO1` (stereo not given): “inactive”. As to `CCCOC(=O)c1cncn1C(C)c1ccccc1` (stereo not given), the molecule was classed as inactive. Turning to `O=C(NC(=O)c1c(F)cccc1F)Nc1cc(Cl)c(F)c(Cl)c1F`, the outcome was inactive. For `COc1cccc([C@@]2(O)CCCC[C@@H]2CN(C)C)c1`, the outcome was inactive. Turning to `ClCCCCCCCl`, the outcome was inactive.

`O=c1[nH]c2ccccc2n1C1CCNCC1`: the molecule was called inactive. On the same count and under the same terms, next, `COc1cccc(C=O)c1`: “inactive”; `O=c1[nH]c2ccccc2o1`: “inactive”; `CNC(=O)Oc1cc(C)c(N(C)C)c(C)c1`: “inactive”. `Cc1ccc(-c2nc3ccc(C)cn3c2CC(=O)N(C)C)cc1`: the result was inactive. For the molecule `CCNP(=S)(OC)O/C(C)=C/C(=O)OC(C)C` (stereo not given), the molecule was called inactive. As to `CCOC1Oc2ccc(OS(C)(=O)=O)cc2C1(C)C` (stereo not given), the molecule was called inactive.
